Screens deposited in PubChem by National Center for Advancing Translational Sciences (NCATS).
Sampled rows, rich in hits. Any-hit rate of the full collection: about 7.3%.
NPC1 prom act – activators of NPC1 promoter. AID 485313. Potency, µM (series often up to 9.22 µM), hits mostly activators. Huh7 NPC1 promoter luciferase reporter, 24 h. hit rate 2.4% among 320,000; note: nearly all actives have a fitted effect of over 60% in size
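Stably transfected Huh7 (NPC1 promoter→luciferase), 1500 cells/well in Opti-MEM + 10% FBS, 2 h settle, then compound 24 h at 37 °C. Luminescence after 10 min with Amplite reagent.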
SMN2 splice up – SMN2 splice variant enhancement; Potency, µM (titrated, usually from 46.1 µM), actives largely listed as activators; HEK293 SMN2-luciferase splicing reporter, luminescence, 30-36 h; hit rate 2.8% among 210,000; note: nearly all actives have a fitted effect of over 55% in size
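HEK293 cells carry an SMN2 minigene-luciferase reporter in which exon 7 inclusion puts luciferase in frame. Cells were seeded at 2000 cells/well, attached for 10-12 hours, then exposed to compounds for 30-36 hours at 37C before ONE-Glo luminescence.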
uPA generation – cell surface uPA generation inhibition; Potency, µM (series often up to 38.3 µM), usual class: inhibitors; cell surface uPA generation assay, qHTS; hit rate 0.31% among 330,000; active = well fitted inhibition curve with a large enough effect; inconclusive = small, poorly fitted or top-dose-only effect; inactive = no such curve, though single readings can be large or run the other way; tested in mouse RAW 264.7 cells; note: nearly all actives have a fitted effect of over 55% in size
Rab9 prom act – activators of Rab9 promoter; hit rate 2.8% among 320,000; Huh7 Rab9 promoter-luciferase reporter, luminescence, 24 h; Potency, µM (series often up to 9.22 µM), actives largely listed as activators; note: nearly all actives have a fitted effect of over 60% in size
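Measured in stably transfected Huh7 cells bearing a Rab9 promoter–luciferase construct: 24 h compound treatment at 37 °C, followed by luminescence detection.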
FLuc modulator – firefly luciferase modulation, counter-screen for miR-21 project | hit rate 6.9% among 360,000 | purified FLuc, Km substrates, luminescence inhibition | AID 588342 | Potency, µM (titrated, usually from 57.5 µM), actives largely listed as inhibitors | P08659; note: nearly all actives have a fitted effect of over 55% in size
Target sequence (P08659 whole entry, looked up): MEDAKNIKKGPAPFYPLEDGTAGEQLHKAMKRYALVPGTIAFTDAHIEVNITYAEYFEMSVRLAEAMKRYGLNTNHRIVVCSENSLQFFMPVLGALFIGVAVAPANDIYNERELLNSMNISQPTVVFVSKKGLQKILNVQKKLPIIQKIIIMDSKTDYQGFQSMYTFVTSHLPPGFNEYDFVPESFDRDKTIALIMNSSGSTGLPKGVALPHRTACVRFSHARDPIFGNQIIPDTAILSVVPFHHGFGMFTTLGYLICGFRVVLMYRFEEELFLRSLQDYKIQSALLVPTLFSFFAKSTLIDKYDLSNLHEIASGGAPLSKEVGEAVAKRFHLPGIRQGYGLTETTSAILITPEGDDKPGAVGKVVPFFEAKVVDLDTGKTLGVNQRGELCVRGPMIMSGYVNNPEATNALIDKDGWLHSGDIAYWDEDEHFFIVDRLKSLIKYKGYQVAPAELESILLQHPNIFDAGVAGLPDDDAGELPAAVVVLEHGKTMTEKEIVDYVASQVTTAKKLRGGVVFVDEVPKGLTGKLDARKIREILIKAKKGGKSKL
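Purified P. pyralis luciferase (10nM final) with 10uM D-luciferin and 10uM ATP (Km levels) in 50mM Tris acetate pH 7.5, 10mM Mg acetate, 0.01% Tween-20, 0.05% BSA; qHTS 6-point titration, ~60 µM downward; luminescence read.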
ELG1 genotox – genotoxicity induction in ELG1-luciferase HEK293T cells | HEK293T ELG1-luciferase reporter, luminescence, 16 h | Potency, µM (titrated, usually from 46 µM), most hits filed as activators | hit rate 1.3% among 330,000 | AID 504466; note: nearly all actives have a fitted effect of over 60% in size
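16 hr compound incubation (37 °C, 5% CO2) of HEK293T cells carrying luciferase-tagged ELG1; luciferase then measured by ONE-Glo luminescence after 30 min at RT.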
Each line names hits and unclear results; the compound was inactive in the other large screens. Unless noted, calls come from the whole dose curve; as a rule, active = well fitted curve in the direction sought with a large enough effect; inconclusive = small, poorly fitted or top-dose-only effect, or another doubt; inactive = no such curve, though single readings can be large; an effect the other way counts as inactive or inconclusive.

Nc1ccc(N(CCO)CCO)cc1	none (no result: SMN2 splice up)
CCn1nnnc1SCC(=O)c1ccc2c(c1)OCCO2	NPC1 prom act inconclusive, Rab9 prom act inconclusive, FLuc modulator 19µM
CC(=O)Nc1c(C(=O)Nc2cccc(C)c2)nnn1-c1ccc(C)cc1	FLuc modulator 17µM (no result: NPC1 prom act, uPA generation, Rab9 prom act, ELG1 genotox)
CC1CCN(c2nnc(-c3cccs3)c3ccccc23)CC1	FLuc modulator 9.5µM
Cc1ccc2[nH]c(=O)c(CN(Cc3ccco3)S(=O)(=O)c3c(C)ccc4nsnc34)cc2c1	SMN2 splice up 7.9µM
O=C(N/N=C/C(Cl)=C/c1ccccc1)c1ccncc1	FLuc modulator 17µM
CCOC(=O)c1ccc(NC(=O)C(CC)Sc2nc3ccncc3[nH]2)cc1 (centres undefined)	none (no result: NPC1 prom act, uPA generation, Rab9 prom act, ELG1 genotox)
COc1cccc(C=Nc2ccc3c(c2)CCC3)c1O	FLuc modulator 2.7µM (no result: SMN2 splice up)
O=C(CCCCn1c(=O)c2ccccc2n(Cc2ccccc2F)c1=O)NCc1ccccc1Cl	none (no result: NPC1 prom act, uPA generation, Rab9 prom act, ELG1 genotox)
COc1ccc(-c2cc(C(=O)N3CCN(c4ccc(F)cc4)CC3)no2)cc1OC	none
CCC(=O)Nc1ccc2oc(-c3cccnc3)nc2c1	NPC1 prom act inconclusive, Rab9 prom act 3.5µM, FLuc modulator 17µM, ELG1 genotox inconclusive (no result: SMN2 splice up)
CC(C)CCn1c(=O)c2sccc2n2c(CCCC(=O)NCCc3ccccc3)nnc12	none (no result: NPC1 prom act, SMN2 splice up, uPA generation, Rab9 prom act, ELG1 genotox)
C=CCc1c(C)nc2c(-c3ccccc3)cnn2c1N1CCOCC1	NPC1 prom act 2.8µM, Rab9 prom act 1.6µM, FLuc modulator 2.4µM, ELG1 genotox 10µM (no result: SMN2 splice up)
COc1cccc2oc(-c3ccco3)cc(=O)c12	NPC1 prom act inconclusive, SMN2 splice up 16µM, uPA generation inconclusive, Rab9 prom act inconclusive, FLuc modulator 15µM, ELG1 genotox inconclusive
O=C(Nc1ccc2nc3ccccc3nc2c1)c1ccccc1	NPC1 prom act 1.41µM, SMN2 splice up 3.98µM, Rab9 prom act 0.562µM, FLuc modulator 1.69µM, ELG1 genotox inconclusive
CCCCc1nnc(NC(=O)CC(=O)Nc2ccccc2C(=O)O)s1	FLuc modulator 16.9µM
COc1ccc(C(=O)COC(=O)c2ccn(C)n2)cc1	NPC1 prom act 3.5µM, Rab9 prom act inconclusive, FLuc modulator 17µM, ELG1 genotox inconclusive (no result: SMN2 splice up)
C=CCn1c(C)cc(C(=O)COC(=O)c2ccc(N)c([N+](=O)[O-])c2)c1C	NPC1 prom act 3.98µM, SMN2 splice up 12.6µM, Rab9 prom act 1.26µM, FLuc modulator 3.01µM, ELG1 genotox 2.59µM
Cc1cc(C)n(-c2cc(C(C)(C)C)nc3c(-c4ccc(Cl)cc4)cnn23)n1	FLuc modulator inconclusive (no result: uPA generation)
CCOC(=O)c1sc(-c2ccccc2)cc1N	NPC1 prom act inconclusive, SMN2 splice up inconclusive, Rab9 prom act inconclusive, FLuc modulator 13µM, ELG1 genotox 13µM
Nc1c(-c2ccccc2)cnn1-c1cccc(C(F)(F)F)c1	NPC1 prom act inconclusive, SMN2 splice up 3.55µM, Rab9 prom act 3.16µM, FLuc modulator 16.9µM
COCc1nc(-c2ccc(-c3ccc(C)cc3)nc2OC)no1	Rab9 prom act inconclusive, FLuc modulator 17µM
O=C(Cc1c(F)cccc1Cl)N1CCN(S(=O)(=O)c2cccs2)CC1	none (no result: SMN2 splice up)
O=C(CN1N=C(c2ccccc2)CCC1=O)NCc1ccc(F)cc1Cl	none (no result: NPC1 prom act, SMN2 splice up, uPA generation, Rab9 prom act, ELG1 genotox)
COC(=O)c1c(-c2cccs2)csc1NC(=O)c1cccnc1	Rab9 prom act inconclusive, FLuc modulator 17µM
COc1ccc(C)cc1-n1nnnc1SCC(=O)c1ccc2c(c1)OCCO2	FLuc modulator 17µM
O=C(Nc1ccc(-c2nc3ccccc3s2)c(O)c1)c1ccc(Br)cc1	none (no result: NPC1 prom act, uPA generation, Rab9 prom act, ELG1 genotox)
COc1ccc(C2=NC(c3ccncc3)=Nc3ccc(OC)cc3N2)cc1	none (no result: NPC1 prom act, uPA generation, Rab9 prom act, ELG1 genotox)
Cc1nn(-c2ccc3nncn3n2)c(C)c1CCC(=O)Nc1ccc(OC(F)(F)F)cc1	none (no result: NPC1 prom act, SMN2 splice up, uPA generation, Rab9 prom act, ELG1 genotox)
c1ccc(-c2nc3cc4ccccc4cc3[nH]2)nc1	NPC1 prom act 0.63µM, SMN2 splice up 0.45µM, Rab9 prom act 0.63µM, FLuc modulator 0.11µM, ELG1 genotox 0.23µM
C/C(=N/NC(=O)c1cc(-c2ccc(Br)s2)[nH]n1)c1ccco1	FLuc modulator 24µM
